# Only some compounds are listed: those with a hit (about 8.5% of all), similar ones and a draw of the others.
# Sfp PPTase inh: qHTS Assay for Inhibitors of Bacillus subtilis Sfp phosphopantetheinyl transferase (PPTase); actives 3.5% (n = 310,000); AID 1490, 2009; 4'-phosphopantetheinyl transferase ffp (Bacillus subtilis), Q9F4F7; Biochemical Sfp PPTase activity, qHTS; Potency, µM, usual class: inhibitors; active = well fitted curve in the direction sought with a large enough effect; inconclusive = small, poorly fitted or top-dose-only effect, or another doubt; inactive = no such curve, though single readings can be large; an effect the other way counts as inactive or inconclusive;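 also: the enzyme is Sfp with the accession as filed and its product quenches rhodamine fluorescence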
#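 Step 1, compound plus 15 nM Sfp-PPTase, 15 min, room temperature. Step 2, add rhodamine-CoA (5 uM) and BHQ-2-YbbR (12.5 uM). Step 3, read 525/598 nm fluorescence at 0 and 30 min.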
# KDM4E inh: qHTS Assay for Inhibitors of Human Jumonji Domain Containing 2E (JMJD2E); JMJD2E catalytic domain, FDH-coupled NADH fluorescence (FDH is formaldehyde dehydrogenase); Lysine-specific demethylase 4E (Homo sapiens), B2RXH2; actives 1.6% (n = 230,000); Potency, µM (highest dose often 57.1 µM), most hits filed as inhibitors; AID 2147, 2009; also: nearly all actives have a fitted effect of over 50% in size
# FBPA coupling cs: qHTS Assay for Inhibitors of Fructose-1,6-bisphosphate Aldolase from Giardia Lamblia: Coupling assay counterscreen. coupling enzyme system counterscreen, AmpLite Red fluorescence. activity change, negative = inhibition, % at 58.2 µM, hits read low. actives 0.67% (n = 290,000). AID 2472, 2010; in the data active = activity change below about -30%
#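 Compounds tested against the coupling enzymes alone at 57.5 uM final; readout was AmpLite Red fluorescence (525/598 nm) after 20 min at RT.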
# ALDH1A1 block: qHTS Assay for Inhibitors of Aldehyde Dehydrogenase 1 (ALDH1A1) | Potency, µM (series often up to 75.3 µM), hits mostly inhibitors | Aldehyde dehydrogenase 1A1 (Homo sapiens), P00352 | AID 1030, 2008 | Purified ALDH1A1, NADH fluorescence, propionaldehyde substrate | actives 7.3% (n = 220,000)
# Target sequence (P00352 whole entry, looked up): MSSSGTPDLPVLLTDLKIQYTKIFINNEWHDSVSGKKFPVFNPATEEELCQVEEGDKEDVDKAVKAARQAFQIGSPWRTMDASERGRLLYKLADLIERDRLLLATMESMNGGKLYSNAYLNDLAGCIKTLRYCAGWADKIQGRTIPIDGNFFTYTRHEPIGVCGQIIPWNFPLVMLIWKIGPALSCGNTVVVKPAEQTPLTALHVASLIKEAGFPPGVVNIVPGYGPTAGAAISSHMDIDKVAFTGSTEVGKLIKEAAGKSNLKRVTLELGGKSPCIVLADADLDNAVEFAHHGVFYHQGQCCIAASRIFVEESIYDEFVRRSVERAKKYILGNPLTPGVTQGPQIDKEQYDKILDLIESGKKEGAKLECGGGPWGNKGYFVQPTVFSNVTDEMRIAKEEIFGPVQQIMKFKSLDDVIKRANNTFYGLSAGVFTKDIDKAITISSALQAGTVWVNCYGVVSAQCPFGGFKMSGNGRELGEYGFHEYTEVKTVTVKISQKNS
# NPSR antagonist: qHTS Assay for Antagonists of the Neuropeptide S Receptor: cAMP Signal Transduction. Q6W5P4. CHO-NPSR cells, cAMP TR-FRET, antagonist mode. Potency, µM (series often up to 38.3 µM), hits mostly inhibitors. actives 1% (n = 220,000). AID 1461, 2008; active = well fitted curve in the direction sought with a large enough effect; inconclusive = small, poorly fitted or top-dose-only effect, or another doubt; inactive = no such curve, though single readings can be large; an effect the other way counts as inactive or inconclusive; also: nearly all actives have a fitted effect of over 50% in size
# RGS12 GoLoco inh: qHTS Assay for Inhibitors of RGS12 GoLoco Motif Activity (Red Fluorophore) | AID 880, 2007 | Gai1:RGS12 GoLoco peptide FP, rhodamine, 10 min | actives 0.44% (n = 230,000) | Potency, µM (titrated, usually from 61.6 µM), hits mostly inhibitors; active = well fitted inhibition curve with a large enough effect, not every such curve was filed as active; inactive = no such curve, though single readings can be large or run the other way; also: nearly all actives have a fitted effect of over 30% in size
# Hits are given with their value; . = inactive; ? = inconclusive; / = no result shown; ! = not active in a repeat; [ ] = another dose, or the depositor's remark. Unless noted, calls follow the shape of the dose curve; as a rule, active = well fitted inhibition curve with a large enough effect (not every such curve was filed as active); inconclusive = small, poorly fitted or top-dose-only effect, or another doubt; inactive = no such curve, though single readings can be large or run the other way.
SMILES,Sfp PPTase inh,KDM4E inh,FBPA coupling cs,ALDH1A1 block,NPSR antagonist,RGS12 GoLoco inh
COc1cccc(CC(=O)N2CCc3nc(-c4ccc(OC)cc4C)c4c(c3C2)CO[C@@H](c2ccccc2)C4)c1,.,.[11.4 µM],.,4µM,/,.[14.2 µM]
CC(C)c1nc2sc(C(=O)O)c(N)c2c2c1CCCC2,56.2µM,.,.,/,.,.
O=C(COc1ccccc1)NNC(=O)COc1ccc([N+](=O)[O-])cc1,.,.,.,.,.,.
CCCc1ccc(S(=O)(=O)N/N=C(/C)c2ccc3c(c2)OCO3)cc1,.,/,.,/,/,/
C[N+]1(CC2COC(c3ccccc3)(C3CCCCC3)O2)CCCCC1 (stereo not drawn),.,/,/,/,/,/
O=S1(=O)c2ccccc2N=NN1Cc1ccc(Cl)c(Cl)c1,56.2µM,.,.,2.51µM,.,.
COc1ccc(OCc2cccc(C(=O)NN)c2)cc1,.,.,.,0.316µM,.,.
CCOC(=O)C1=C(C)OC(N)=C(C#N)C1c1ccc(C)s1 (stereo not drawn),.,?,.,22µM,.,.
COC(=O)c1sccc1NC(=S)N1CCN(c2ccccc2)CC1,.,.,.,.,.,.
O=C(CSc1nc2ccccc2s1)NCc1ccc2c(c1)OCO2,.,.,.,14µM,.,.
O=C(CNC(=S)NC(=O)c1ccc(Br)o1)c1ccccc1,.,.,.,.,.,.
OC1c2ccccc2N=C2CCCN21 (stereo not drawn),.,/,.,/,/,/
CCOc1ccc(S(=O)(=O)Nc2ccc(S(=O)(=O)N3CCCCC3)cc2)cc1,.,.,.,2.2µM,.,.
CC(=O)NC(CC(C)C)C(=O)NC(=O)NCc1ccccc1 (stereo not drawn),.,.,.,5.01µM,.,.
Cc1nnc(SCC(=O)NNC(=O)c2ccc(Cl)cc2)s1,.,/,.,/,/,/
O=C(Nc1ccc(Br)cc1)c1ccc2c(c1)OCO2,.,/,.,/,/,/
O=C1C2C3C=CC(CC3)C2C(=O)N1/N=C/c1ccc(O)c(O)c1 (stereo not drawn),.,16µM,.,?,.,.
CCOC(=O)c1c(N)sc2c1CCS(=O)(=O)C2,56.2µM,.,.,28.2µM,.,.
CCOc1ccc(S(=O)(=O)Nc2ccc(S(=O)(=O)N3CCOCC3)cc2)cc1,.,.,.,?,.,.
O=C(NCCS(=O)(=O)N1CCN(c2ccccc2F)CC1)c1cccc(Br)c1,.,/,.,/,/,/
C=CCc1ccccc1Oc1cc(F)nc(N)n1,.,/,.,/,/,/
CCN1CCc2c(sc(NC(=O)c3ccc4ccccc4c3)c2C(N)=O)C1,.,/,/,/,/,/
COCCn1c(=O)c(CCc2ccccc2)nc2cnc(Nc3ccccc3)nc21,.,/,.,?,/,.
COc1cc(/C=C(\C#N)C(=O)NC2CCCCC2C)ccc1OS(=O)(=O)c1ccc(C)cc1 (stereo not drawn),.,?,.,8.9µM,?,.
COCc1cc(C)nc2sc(C(=O)N3CCCC3)c(N)c12,?,.,.,?,.,.
SMILES,Sfp PPTase inh,KDM4E inh,FBPA coupling cs,ALDH1A1 block,NPSR antagonist,RGS12 GoLoco inh
Cc1ccc(-c2nnn(CC(=O)N(c3ccccc3)C(C(=O)NC3CCCC3)c3ccncc3)n2)o1 (stereo not drawn),.,/,.,/,/,/
O=C(CN1C(=O)S/C(=C/c2ccncc2)C1=O)N1CCOCC1,.,.,.,25.1µM,.,.
COCCNC(=O)CN1C(=O)NC2(CCCc3ccccc32)C1=O (stereo not drawn),.,/,.,/,/,/
CCOC(=O)COc1ccc2c(C#N)c3ccccn3c2c1,.,.,-60,?,.,.
O=C(NNc1c2ccccc2nc2ccccc12)C(O)c1ccccc1 (stereo not drawn),.,.,.,/,10µM,.
Cc1cccc(NC(=O)/C(C#N)=C\c2ccc(C(=O)O)cc2)c1,35µM,.,.,.,.,.
CC(C)(C)OC(=O)NCCCC[C@H](NC(=O)c1[nH]cnc1C(=O)Nc1ccccc1)C(=O)OC(C)(C)C,.,.,.,/,?,.
NC(N)=N/N=C/c1ccc(OCc2ccccc2Cl)cc1,50µM,.,.,.,?,.
COc1ccc(NC(=O)CN2CCOCC2)cc1,?,?,.,?,.,.
O=C(N=C1SCC(=O)N1c1ccccc1Cl)c1ccccc1,.,.,.,?,.,.
C=C(C(=O)O)[C@@H]1CC[C@@]2(C)CCC[C@](C)(O)[C@@H]2C1,.,.,.,.,/,.
CC(C)(C)NC(=O)C(c1ccncc1)N(C(=O)Cn1nnc(-c2ccc(F)cc2)n1)c1ccccc1 (stereo not drawn),20µM,.,.,3.2µM,.,.
Cc1cnc(C(=O)OCC(=O)c2ccc(F)cc2)cn1,.,/,/,/,/,/
COc1ccc(NS(=O)(=O)c2ccc(N3CCCC3=O)cc2)cn1,.,.,.,.,.,.
COc1ccc(C(=O)NCC(=O)NCC(=O)OCC(=O)c2ccc(Br)cc2)cc1,.,/,.,/,/,/
Nc1ncnc2oc(-c3ccco3)c(-c3ccco3)c12,20µM,?,-30.8,?,.,.
C[c-]1[c-](C)[c-](C)[c-](C)[c-]1C.[Fe].c1cc2nccc(N3CCCC3)[c-]2c1 (stereo not drawn),89µM!,10µM!,-33!,/,.,.
CN1/C(=C\C(=O)Nc2ccc(Br)cc2)C(C)(C)c2ccccc21,.,?,.,?,.,.
Cn1c(-c2nc(-c3ccccc3)cs2)nc2ccccc21,45µM,?,.,?,/,.
Cc1cccc(NC(=S)NNC(=O)c2ccco2)c1,.,.,.,?,.,.
O=C(Nc1ccccc1C(=O)NC(Cc1ccccc1)C(=O)NC1CCCCCC1)c1ccccc1 (stereo not drawn),?,?,.,?,.,.
CCCCCCCN(C(=O)CCl)c1cccc(C)c1,.,.,.,0.22µM,.,.
COc1cc(OC)cc(-c2nnc(SCc3ccc(C(=O)O)cc3)o2)c1,50µM,/,.,/,/,/
C=CCn1c(N)c(C(=O)Nc2ccccc2OC)sc1=S,.,.,.,22.4µM,.,/
COc1ccc(S(=O)(=O)N(CCc2ccccc2)CC(=O)NCCCO)cc1,.,.,.,8.91µM,.,.
Cc1c(C(=O)N2CCCC2)c(S(=O)(=O)N2CCN(c3ccccc3F)CC2)c(C)n1C,.,/,/,/,/,/
